Reference: PubChem BioAssay
Calls of active or inactive are those of the source.

Key:
[1] = system: Plasmodium falciparum Sir2 (PF13_0152, Sir2A); assay: Plasmodium falciparum Sir2A binding compounds – biochemical, small-molecule microarray, 635 nm fluorescence, primary screen (AID 1098); details: fluorescence 635 nm, higher = more signal;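 note: score merges spot fluorescence intensity with its signal-to-noise ratio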
[2] = probe aDKK1 binding to arrayed compounds – biochemical, biotinylated probe, 635/667 nm fluorescence, primary screen (AID 1099); details: small-molecule microarray, higher = more signal;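 note: score merges 667nm spot fluorescence with signal to noise across triplicate slides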
[3] = probe aCHRDL2 binding to arrayed compounds – biochemical, biotinylated probe, 635/667 nm fluorescence, primary screen (AID 1100); details: small-molecule microarray, higher = more signal
[4] = change in splice reporter luminescence, either direction, cell-based, HEK293, spliceosome inhibition project, primary screen (AID 1101); details: HEK293 splicing luciferase reporter, 24 h, higher = more signal, called active from +8 up or from −8 down;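 note: HEK293 cells carrying a splicing-competent luciferase reporter gene; test concentration not given here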
[5] = molecular target: Fibroblast growth factor 10 (Homo sapiens) (UniProt O15520); assay: compounds binding fibroblast growth factor 10 – biochemical, small-molecule microarray, 635 nm fluorescence, primary screen (AID 1102); details: FGF10 binding, fluorescence 635 nm, higher = more signal
[6] = system: glycogen synthase kinase-3 (GSK3A per assay name; protocol says GSK3B); assay: compounds binding glycogen synthase kinase-3 – biochemical, small-molecule microarray, 635 nm fluorescence, GSK3A, primary screen (AID 1103); details: fluorescence 635 nm, higher = more signal; note: the record names both GSK3A and GSK3B
[7] = molecular target: Epidermal growth factor receptor (Homo sapiens) (UniProt P00533); assay: compounds binding epidermal growth factor receptor – biochemical, small-molecule microarray, 635 nm fluorescence, primary screen (AID 1104); details: EGFR binding, higher = more signal;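 note: score merges 667 nm emission intensity with spot signal to noise over triplicate slides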
[8] = molecular target: Follistatin-related protein 3 (Homo sapiens) (UniProt O95633); assay: compounds binding follistatin-related protein 3 – biochemical, small-molecule microarray, 635 nm fluorescence, primary screen (AID 1105); details: FSTL3 binding, higher = more signal;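 note: score merges emission near 667 nm and signal to noise per printed spot across three slides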
[9] = molecular target: Dickkopf-related protein 1 (Homo sapiens) (UniProt O94907); assay: small molecules binding DKK1 protein – biochemical, small-molecule microarray, 635 nm fluorescence scan, primary screen (AID 1106); details: higher = more signal;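 note: score merges emission near 667 nm with signal to noise over three replicate slides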
[10] = system: Inhibin beta A chain (activin A); assay: small molecules binding activin A – biochemical, small-molecule microarray, 635 nm fluorescence scan, primary screen (AID 1107); details: INHBA, higher = more signal;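 note: mouse activin A protein probed at 4.33 µg/mL on printed slides; score merges bound-protein fluorescence near 667 nm with spot signal-to-noise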
[11] = system: Human papillomavirus type 1a protein E7 (residues 44-93); assay: small molecules binding HPV E7 44-93 – biochemical, small-molecule microarray, residues 44-93, 635 nm fluorescence, primary screen (AID 1108); details: fluorescence 635 nm, higher = more signal;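 note: E7 fragment applied at 1 µg/mL in TBST for 1 h at 4 C; score combines spot fluorescence with its signal to noise ratio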
[12] = hepatitis C replication reporter changes, two-sided – Huh7 cells, luciferase reporter, HCV replication inhibitor project, primary screen (AID 1109); details: Huh7 HCV replicon luciferase reporter, 48 h; higher = more signal;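 note: huh7 hepatoma cells harbouring a luciferase neomycin HCV replicon reporter; luciferase luminescence as measure of HCV replicon replication; test concentration not given here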
[13] = molecular target: Left-right determination factor 2 (Homo sapiens) (UniProt O00292); assay: small molecules binding LEFTY2 protein – biochemical, small-molecule microarray, 635 nm fluorescence scan, primary screen (AID 1110); details: higher = more signal
[14] = molecular target: Calmodulin-1 (Homo sapiens) (UniProt P0DP23); assay: small molecules binding calmodulin-1 with EGTA – biochemical, small-molecule microarray, Cy5-labelled CALM1, profiling panel (AID 1111); details: Cy5-CALM1 binding fluorescence, higher = more signal;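 note: labelled calmodulin applied in Tris saline Tween buffer holding calcium plus EGTA and DTT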
[15] = molecular target: Calmodulin-1 (Homo sapiens) (UniProt P0DP23); assay: small molecules binding Ca-loaded calmodulin-1 – biochemical, small-molecule microarray, Cy5-labelled CALM1, plus calcium, artefact control for SMM control-protein annotation, profiling panel (AID 1112); details: Cy5-CALM1 binding fluorescence, higher = more signal;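 note: score merges spot fluorescence with signal to noise from triplicate slides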
[16] = probe aWnt5a binding to arrayed compounds – biochemical, biotinylated probe, 635/667 nm fluorescence, primary screen (AID 1113); details: small-molecule microarray, higher = more signal;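 note: score merges 667 nm fluorescence intensity with signal-to-noise per printed feature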
[17] = probe aShh binding to arrayed compounds – biochemical, biotinylated probe, 635/667 nm fluorescence, primary screen (AID 1114); details: small-molecule microarray, higher = more signal;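 note: probe is biotin-labelled aShh protein from a stem cell growth factor screen; measures binding of labelled protein to compounds printed on the slide; score merges feature fluorescence at 667 nm with signal-to-noise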
[18] = probe aNog binding to arrayed compounds – biochemical, biotinylated probe, 635/667 nm fluorescence, primary screen (AID 1115); details: small-molecule microarray, higher = more signal;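 note: probe is biotinylated aNog protein used at 0.15 µg/mL for 1 h at 4 C; z-score combines 667 nm fluorescence of each spot with its signal to noise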
[19] = molecular target: Torsin-1A-interacting protein 1 (Homo sapiens) (UniProt Q5JTV8); assay: compound microarray binding of lysate hLAP1 – cell lysate, small-molecule microarray, COS7 lysate, 635/667 nm fluorescence, primary screen (AID 1116); details: 635 nm fluorescence, higher = more signal
[20] = molecular target: Alpha-bungarotoxin (Bungarus multicinctus) (UniProt P60615); assay: compounds binding labelled alpha-BTX control protein – biochemical, small-molecule microarray, Alexa647 label, 635/667 nm fluorescence, artefact control for SMM control protein annotation, profiling panel (AID 1117); details: alpha-BTX-A647 binding fluorescence, higher = more signal
Alpha-bungarotoxin (Bungarus multicinctus), sequence (P60615 whole entry, looked up): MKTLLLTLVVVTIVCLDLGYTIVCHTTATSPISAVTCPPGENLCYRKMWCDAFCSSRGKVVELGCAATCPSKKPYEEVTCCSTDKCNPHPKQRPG

Left-right determination factor 2 (Homo sapiens), sequence (O00292 whole entry, looked up): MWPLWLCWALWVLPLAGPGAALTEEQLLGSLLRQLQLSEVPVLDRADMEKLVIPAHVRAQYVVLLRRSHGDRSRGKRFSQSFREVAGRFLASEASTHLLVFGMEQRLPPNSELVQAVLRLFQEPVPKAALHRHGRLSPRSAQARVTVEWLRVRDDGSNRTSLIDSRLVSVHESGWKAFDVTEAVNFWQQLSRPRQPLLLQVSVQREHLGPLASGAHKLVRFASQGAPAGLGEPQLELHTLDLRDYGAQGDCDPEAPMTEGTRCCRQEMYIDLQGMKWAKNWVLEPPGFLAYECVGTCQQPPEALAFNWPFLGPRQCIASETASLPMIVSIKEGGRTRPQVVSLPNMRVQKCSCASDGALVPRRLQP
Follistatin-related protein 3 (Homo sapiens), sequence (O95633 whole entry, looked up): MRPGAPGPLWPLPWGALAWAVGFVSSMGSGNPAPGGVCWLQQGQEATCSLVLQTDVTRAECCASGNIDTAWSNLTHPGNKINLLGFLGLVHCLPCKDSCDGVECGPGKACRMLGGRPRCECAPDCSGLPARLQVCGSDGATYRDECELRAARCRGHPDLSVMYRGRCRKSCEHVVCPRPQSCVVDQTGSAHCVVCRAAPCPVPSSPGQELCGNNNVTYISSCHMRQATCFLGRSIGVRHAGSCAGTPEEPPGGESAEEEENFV
Epidermal growth factor receptor (Homo sapiens), sequence (P00533 whole entry, looked up): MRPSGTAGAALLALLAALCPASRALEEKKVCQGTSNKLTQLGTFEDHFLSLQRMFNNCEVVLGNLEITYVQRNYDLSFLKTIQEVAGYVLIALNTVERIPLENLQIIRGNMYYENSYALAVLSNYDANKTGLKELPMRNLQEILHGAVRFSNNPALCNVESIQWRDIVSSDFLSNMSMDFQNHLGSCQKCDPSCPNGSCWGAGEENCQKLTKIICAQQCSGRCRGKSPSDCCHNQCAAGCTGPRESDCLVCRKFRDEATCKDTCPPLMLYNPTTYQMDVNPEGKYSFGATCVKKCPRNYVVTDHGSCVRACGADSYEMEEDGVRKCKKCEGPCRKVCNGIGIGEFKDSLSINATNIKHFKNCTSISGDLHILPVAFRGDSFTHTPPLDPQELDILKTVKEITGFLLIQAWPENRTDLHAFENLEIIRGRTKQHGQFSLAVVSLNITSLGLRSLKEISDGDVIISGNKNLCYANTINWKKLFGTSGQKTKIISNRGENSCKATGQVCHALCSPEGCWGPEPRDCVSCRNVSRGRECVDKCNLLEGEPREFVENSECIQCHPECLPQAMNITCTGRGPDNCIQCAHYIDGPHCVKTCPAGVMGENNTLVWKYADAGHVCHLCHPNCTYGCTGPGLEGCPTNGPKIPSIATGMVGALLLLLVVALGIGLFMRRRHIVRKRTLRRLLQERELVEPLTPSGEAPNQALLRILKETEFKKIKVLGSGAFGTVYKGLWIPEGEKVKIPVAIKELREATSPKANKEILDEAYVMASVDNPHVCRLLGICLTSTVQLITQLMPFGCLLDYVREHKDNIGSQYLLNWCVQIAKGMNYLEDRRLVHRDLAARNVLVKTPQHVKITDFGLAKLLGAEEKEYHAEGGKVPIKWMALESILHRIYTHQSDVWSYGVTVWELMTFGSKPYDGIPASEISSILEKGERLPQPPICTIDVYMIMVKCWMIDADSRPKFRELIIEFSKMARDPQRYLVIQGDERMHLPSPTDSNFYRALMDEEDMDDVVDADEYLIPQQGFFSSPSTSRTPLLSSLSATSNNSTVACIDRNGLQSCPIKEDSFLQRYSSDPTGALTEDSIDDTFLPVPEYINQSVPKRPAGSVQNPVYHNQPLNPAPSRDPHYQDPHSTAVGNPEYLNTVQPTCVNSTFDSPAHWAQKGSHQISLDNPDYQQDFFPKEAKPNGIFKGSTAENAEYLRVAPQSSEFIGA
Fibroblast growth factor 10 (Homo sapiens), sequence (O15520 whole entry, looked up): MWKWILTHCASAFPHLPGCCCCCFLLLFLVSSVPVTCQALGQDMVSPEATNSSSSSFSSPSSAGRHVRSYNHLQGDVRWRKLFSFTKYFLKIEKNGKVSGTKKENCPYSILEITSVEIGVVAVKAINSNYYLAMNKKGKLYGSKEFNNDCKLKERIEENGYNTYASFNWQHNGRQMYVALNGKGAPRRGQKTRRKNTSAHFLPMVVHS
Torsin-1A-interacting protein 1 (Homo sapiens), sequence (Q5JTV8 whole entry, looked up): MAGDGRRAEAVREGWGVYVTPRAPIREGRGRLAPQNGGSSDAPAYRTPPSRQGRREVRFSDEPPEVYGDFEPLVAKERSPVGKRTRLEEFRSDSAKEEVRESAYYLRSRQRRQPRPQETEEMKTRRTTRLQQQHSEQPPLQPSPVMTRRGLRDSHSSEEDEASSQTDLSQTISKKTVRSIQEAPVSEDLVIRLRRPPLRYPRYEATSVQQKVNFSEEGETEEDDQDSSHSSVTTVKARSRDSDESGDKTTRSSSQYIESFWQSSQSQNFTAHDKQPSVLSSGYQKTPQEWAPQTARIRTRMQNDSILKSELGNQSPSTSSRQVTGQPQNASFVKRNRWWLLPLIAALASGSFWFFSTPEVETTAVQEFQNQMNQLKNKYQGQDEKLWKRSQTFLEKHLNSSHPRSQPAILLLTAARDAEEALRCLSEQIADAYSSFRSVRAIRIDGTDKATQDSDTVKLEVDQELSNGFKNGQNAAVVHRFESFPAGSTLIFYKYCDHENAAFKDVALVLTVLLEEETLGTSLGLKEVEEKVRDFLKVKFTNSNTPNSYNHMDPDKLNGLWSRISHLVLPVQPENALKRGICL
Dickkopf-related protein 1 (Homo sapiens), sequence (O94907 whole entry, looked up): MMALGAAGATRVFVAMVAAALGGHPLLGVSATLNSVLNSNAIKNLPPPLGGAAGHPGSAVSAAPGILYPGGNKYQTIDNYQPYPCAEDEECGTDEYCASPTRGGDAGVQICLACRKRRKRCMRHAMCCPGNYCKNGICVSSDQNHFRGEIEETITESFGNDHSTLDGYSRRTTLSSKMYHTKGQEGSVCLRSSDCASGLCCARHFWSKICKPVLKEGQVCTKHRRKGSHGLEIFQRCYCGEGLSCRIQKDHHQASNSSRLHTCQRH

Compound | composite z-score [1] | composite z-score [2] | composite z-score [3] | z-score [4] | composite z-score [5] | composite z-score [6] | composite z-score [7] | composite z-score [8] | composite z-score [9] | composite z-score [10] | composite z-score [11] | z-score [12] | composite z-score [13] | composite z-score [14] | composite z-score [15] | composite z-score [16] | composite z-score [17] | composite z-score [18] | composite z-score [19] | composite z-score [20]
CO[C@@H]1COC(=O)CC=C[C@@H](C)[C@H](OC)COC(=O)[C@@H](C)COC(=O)CC=C[C@H]1C | 0.474 | -0.803 | -1.29 | 0.166 (inactive) | -0.55 | 0.0478 | 0.354 | 0.734 | 1.37 | 1.85 | -0.82 | 0.0811 | 0.889 | -0.618 | -1.59 | -0.237 | -0.0553 | -0.284 | 0.263 | -0.864
CCOC(=O)CCN1C(=O)[C@H]2[C@H]3[C@H](O)[C@H](O)CC(=NOCc4ccccc4)[C@H]3CC[C@H]2C1=O | 0.1 | 1.27 | 1.32 | 0.509 (inactive) | -0.556 | -0.395 | 0.193 | -0.828 | -1.06 | 0.288 | -0.207 | 0.676 | 0.389 | -0.205 | -0.329 | -0.174 | -0.0977 | -0.0312 | 0.0908 | 0.857
COC(=O)CC=C[C@@H](C)[C@@H](C=NO[C@H](C)c1cn([C@H](CO)Cc2ccccc2)nn1)OC | 0.611 | -0.233 | -0.736 | 0.934 (inactive) | 0.877 | 0.483 | 0.952 | 0.515 | 1.06 | -0.34 | 0.319 | -1.3 | 1.1 | -1.03 | -1.24 | -0.0179 | -0.138 | -0.191 | 0.427 | 0.608
C[C@H]1CC[C@H]2C(=O)O[C@H](COc3ccc(C(C)(C)C)cc3)CN2[C@@H]1c1ccc(Br)cc1 | 0.926 | -0.143 | -0.0663 | 0.134 (inactive) | 0.0311 | 0.102 | -0.0022 | -0.156 | -0.189 | 0.0563 | 0.179 | -0.145 | -0.281 | 1 | 0.101 | -0.139 | -0.0548 | 0.0051 | 0.303 | 1.15
C=CC[C@@H]1C=C[C@H](ON=C(C)CCC(=O)OC[C@H]2O[C@H](c3ccccc3)C=C[C@@H]2Oc2ccc(OC)cc2)[C@@H](CO)O1 | 0.892 | -0.347 | -0.524 | -0.393 (inactive) | -0.196 | -0.855 | -0.382 | -0.532 | 0.0305 | 0.837 | -0.0821 | -1.54 | -0.189 | -0.725 | -0.878 | -0.152 | -0.221 | -0.158 | 0.106 | -0.55
